Source: PubChem BioAssay (NCI)
About 83,000 compounds went through this panel and 20% of them were active in at least one assay; those are over-represented in the sample as a whole.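 Compound tested at a single concentration for 48 hours in 96-well plates; a percent growth value below 10 was scored as active.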 Values without a mark were called inactive. Calls of active or inactive are those of the source.

Assays:
Assay in all cases: NCI-60 one-dose screen, 48 h (100 = growth as untreated, 0 = no growth, -100 = all killed)
Conditions in all cases: 10 µM unless noted
NCI-H23 lung = system: NCI-H23 lung
NCI-H226 lung = system: NCI-H226 lung
NCI-H322M lung = system: NCI-H322M lung
HOP-62 NSCLC = system: HOP-62 NSCLC
NCI-H460 lung = system: NCI-H460 lung
HOP-92 NSCLC = system: HOP-92 NSCLC
NCI-H522 lung = system: NCI-H522 lung
A549/ATCC NSCLC = system: A549/ATCC NSCLC
786-0 renal = system: 786-0 renal
COLO 205 colon = system: COLO 205 colon
DU-145 prostate = system: DU-145 prostate
K-562 leukemia = system: K-562 leukemia
MALME-3M melanoma = system: MALME-3M melanoma
MDA-MB-231 breast = system: MDA-MB-231 breast
RXF 393 renal = system: RXF 393 renal
SF-268 CNS = system: SF-268 CNS
SF-295 CNS = system: SF-295 CNS
SF-539 CNS = system: SF-539 CNS
UACC-257 melanoma = system: UACC-257 melanoma
M14 melanoma = system: M14 melanoma

Compound | growth (NCI-H23 lung) | growth (NCI-H226 lung) | growth (NCI-H322M lung) | growth (HOP-62 NSCLC) | growth (NCI-H460 lung) | growth (HOP-92 NSCLC) | growth (NCI-H522 lung) | growth (A549/ATCC NSCLC) | growth (786-0 renal) | growth (COLO 205 colon) | growth (DU-145 prostate) | growth (K-562 leukemia) | growth (MALME-3M melanoma) | growth (MDA-MB-231 breast) | growth (RXF 393 renal) | growth (SF-268 CNS) | growth (SF-295 CNS) | growth (SF-539 CNS) | growth (UACC-257 melanoma) | growth (M14 melanoma)
CCN(CC)CCCNc1nc2ccccc2c2c(=O)c3cc(Cl)ccc3sc12 | 86.5% | 82.1% | 84.5% | 74.4% | 8.8% (active) | 36.9% | 73.8% | 64.7% | 75.7% | 56.3% | 54.4% | -44.2% (active) | 84.6% | -9.32% (active) | 76% | 55.6% | 104% | 58.3% | 102% | 1.36% (active)
CCCCC1CCCC12NC(=O)NC2=O (stereo not given) | 99.3% | 88.5% | 98.3% | 99.3% | 117% | 93.6% | 106% | 117% | 105% | 120% | 109% | 127% | 100% | 107% | 113% | 99.5% | 109% | 113% | 112% | 109%
CC1(C)C2CC1C1(/C=N\Nc3ccccc3)C(C2)C(C#N)(C#N)C1(C#N)C#N (stereo not given) | 85.1% | 86.8% | 80.4% | 86.1% | 99% | 80.9% | 77.8% | 93.4% | 100% | 115% | 101% | 84.9% | 97.7% | 75.8% | 103% | 86.3% | 104% | 107% | 98.9% | 83.6%
Cc1ccc(-c2nn(C)c(=O)c3noc(-c4ccc(C)cc4)c23)cc1 | 43.1% | 58% | 56.4% | 28.1% | 22.7% | 14.2% | 9.02% (active) | 46.2% | 29% | 12.5% | 35.3% | 17% | 73.9% | 58.3% | 13.6% | 55.1% | 41.2% | -4.12% (active) | 62.8% | 21.6%
C#Cc1cccc(NC(=O)Nc2ccccc2NC(=O)CCl)c1 | -52.2% [8.25 µM] (active) | -56.2% [8.25 µM] (active) | 91% [8.25 µM] | -34.8% [8.25 µM] (active) | -24.4% [8.25 µM] (active) | -30.6% [8.25 µM] (active) | -58.6% [8.25 µM] (active) | 10% [8.25 µM] | -63.2% [8.25 µM] (active) | -49.3% [8.25 µM] (active) | 6.7% [8.25 µM] (active) | 9.69% [8.25 µM] (active) | -19.1% [8.25 µM] (active) | -71.7% [8.25 µM] (active) | -81.1% [8.25 µM] (active) | -17.4% [8.25 µM] (active) | 38.7% [8.25 µM] | -70.8% [8.25 µM] (active) | -12.6% [8.25 µM] (active) | -22.2% [8.25 µM] (active)
O=C(Oc1cccc2ccccc12)Oc1cccc2ccccc12 | 90.9% | 98.5% | 104% | 96.1% | 110% | 62.8% | 93.8% | 107% | 110% | 127% | 104% | 103% | 98% | 94.2% | 115% | 75.3% | 109% | 101% | 127% | 96.2%
c1ccc(-c2nc3nonc3nc2-c2ccccc2)cc1 | 52.4% | 69.2% | 81.7% | 79% | 62.8% | 78% | 49.2% | 76.7% | 73.8% | 82.6% | 68.2% | 52.4% | 55.4% | 43.9% | 51.1% | 62.9% | 72.3% | 79.1% | 63.3% | 84.9%
COc1ccc(/C=C(/C#N)n2nnc3cccc(F)c32)cc1 | 14.6% | 60.4% | 25.2% | 38.1% | 4.61% (active) | -2.46% (active) | -24.6% (active) | 37% | 10.6% | 1.85% (active) | -10.7% (active) | 12.8% | 32.5% | 0.925% (active) | -37.9% (active) | 28.2% | 16% | -39.3% (active) | 41.1% | -27% (active)
O=c1n(Cc2ccc3ccccc3c2)ccn1Cc1ccc2ccccc2c1 | 91% | 91.5% | 86.3% | 66% | 85.7% | 83.1% | 46.8% | 82.9% | 95.8% | 96.1% | 100% | 106% | 91.8% | 91.4% | 96.4% | 84.7% | 94.5% | 87.7% | 101% | 93.3%
CNC(=O)c1cc(-n2ccc3cc(NC(=O)c4ccc(N5CCOCC5)c(C(F)(F)F)c4)ccc32)ccn1 | 64% | 51.7% | 91.5% | 62% | 68.4% | 60.5% | 52% | 46.3% | 47.8% | 42.9% | 76% | 25.5% | 73.9% | 77.7% | -2.7% (active) | 88.3% | -3.1% (active) | 30.6% | 84.3% | 62.4%
Cc1cc(N2CCCC2)nc(N(CCCNc2ccnc3cc(Cl)ccc23)Cc2ccccn2)n1 | 59% | 79.8% | 57.1% | 55.6% | 35.6% | 17.4% | 47.3% | 62% | 53.3% | 39.1% | 62.7% | 11.3% | 39.4% | 45.2% | 25.8% | 62.5% | 66% | 9.89% (active) | 49.4% | -15.9% (active)
CCCCNc1nc(NN2C(=O)c3cccc4cccc(c34)C2=O)nc(-n2cnc3ccccc32)n1 | 88.7% | 54.9% | 92.7% | 97.4% | 102% | 60.3% | 89.5% | 89.4% | 97.7% | 107% | 98.6% | 34% | 105% | 87.8% | 74.8% | 89.9% | 88.9% | 75.9% | 99% | 103%
O=C(N/N=C/[C@H](O)[C@@H](O)[C@@H](O)[C@H](O)CO)c1ccc(NC(=O)c2cccnc2)cc1 | 110% | 106% | 103% | 113% | 108% | 111% | 96.2% | 102% | 113% | 110% | 119% | 110% | 108% | 100% | 121% | 103% | 102% | 106% | 102% | 114%
CC1=C(C)C(=O)C(Nc2cccc(C(=O)OC(C)(C)C)c2)=C(Br)C1=O | 85.9% | 86.5% | 91.1% | 92.6% | 99.7% | -32.5% (active) | 67.4% | 95.6% | 96.2% | 114% | 109% | 0% (active) | 88.3% | -36.1% (active) | 94.9% | 93.7% | 101% | 94.7% | 87.3% | 95.1%
